The entries come from a sample that favours hits as a whole.
VACV Venus inh: inhibitors of vaccinia virus (Venus reporter); Vaccinia virus Venus reporter expression, fluorescence; Potency, µM (doses to about 36.5 µM), actives largely listed as inhibitors; hit rate 0.46% among 330,000; calls by dose curve; tested in A549 cells; further: nearly all actives have a fitted effect of over 30% in size
VACV mCherry inh: vaccinia inhibition (mCherry reporter). Potency, µM (series often up to 36.5 µM), usual class: inhibitors. Vaccinia virus mCherry reporter infection, fluorescence. hit rate 0.63% among 310,000; calls by dose curve; tested in A549 cells; further: nearly all actives have a fitted effect of over 35% in size
Shiga toxin inh: Shiga toxin inhibition | Vero cells, Shiga toxin protein synthesis inhibition reporter | inhibition, % at 38.7 µM | hit rate 9.2% among 290,000 | AID 2315; in the data active means inhibition mostly above about 28%, no sharp cut-off; inactive means mostly below about 43%
Cycloheximide cs: counter-screen for Shiga toxin inhibitors: cycloheximide protein synthesis inhibition; cell reporter, cycloheximide protein synthesis inhibition counterscreen; max response, %; hit rate 12% among 300,000; AID 2314; in the data active means max response mostly above about 13%, no sharp cut-off; inactive means mostly below about 14%; further: read at 38.3 µM for the half of the compounds with a filed dose
Lassa entry inh: blocks Lassa virus binding to or entry into cells | Lassa virus pseudotype entry inhibition, cell reporter | Potency, µM (doses to about 37.9 µM), usual class: inhibitors | hit rate 1.2% among 300,000; calls by dose curve; tested in HEK293 cells; further: nearly all actives have a fitted effect of over 50% in size
MARV entry inh: Marburg virus entry inhibition. hit rate 1.8% among 300,000. Potency, µM (top dose mostly 37.8 µM), actives largely listed as inhibitors. Marburg virus pseudotyped entry inhibition, cell reporter. AID 540276; calls by dose curve; tested in HEK293 cells
Hits are given with their value; i = inactive; ? = inconclusive; nt = no result shown; [ ] = remark or other dose.

SMILES	VACV Venus inh	VACV mCherry inh	Shiga toxin inh	Cycloheximide cs	Lassa entry inh	MARV entry inh
CCc1ccc(S(=O)(=O)c2cnc3ccc(OC)cc3c2N2CCCC(C)C2)cc1 (stereo not drawn)	i	i	nt	nt	nt	?
Cc1ccc(SCC(=O)NC2CCS(=O)(=O)C2)cc1C (stereo not drawn)	i	i	nt	nt	i	i
COc1cc(O)c2c(=O)c(-c3ccc(O[C@@H]4O[C@H](CO)[C@@H](O)[C@H](O)[C@H]4O)cc3)coc2c1	i	?	111	39	?	10µM
CC(=O)Oc1c(/C=C(\C#N)C(N)=O)[nH]c2ccccc12	nt	nt	i	i	16.4µM	?
CC(C)CON=C1C[C@@H](O)[C@@H](O)[C@@H]2[C@H]3C(=O)N(c4ccc(F)cc4F)C(=O)[C@@H]3CC[C@H]12	nt	nt	nt	nt	nt	i
O=C(Nc1ccc2c(c1)OCO2)N1CCOCC1	nt	nt	65.9	35.6	i	i
O=C(Nc1ccc(-c2nc3ccccc3s2)cc1)c1cc(-n2cnnc2)ccc1Cl	7.94µM	?	i	27.0	?	?
CC1CCCCN1C(=O)CSCC(=O)Nc1nc(-c2cccs2)cs1 (stereo not drawn)	?	?	37.1	23.9	nt	nt
Cc1cccc(Cc2c(C)nc3nc(SCC(=O)NCc4ccccc4)nn3c2C)c1	i	i	nt	nt	i	i
O=[N+]([O-])c1ccc(/C=N/Nc2ccccn2)cc1	nt	nt	60.3	20.0	nt	nt
COc1ccc(CNS(=O)(=O)c2ccc3c(c2)NC(=O)C(C)S3)cc1 (stereo not drawn)	nt	nt	i	i	nt	nt
COc1ccccc1OCC(=O)N1CCCCCC1	i	i	nt	nt	nt	nt
COc1cc(C2NC(=S)NC(O)(C(F)(F)F)C2C(=O)c2cccs2)cc(OC)c1O (stereo not drawn)	i	i	11.3	40.5	i	i
COc1ccc(/[N+]([O-])=C/c2ccco2)cc1	i	i	nt	nt	nt	nt
CN1CCN(c2ccc(Cl)cc2NC(=O)c2cccc(S(=O)(=O)N(C)C)c2)CC1	i	i	i	i	i	?
CC(Sc1nnc(N)s1)C(=O)NNC(=O)c1cccc(Cl)c1 (stereo not drawn)	i	i	nt	nt	i	i
COc1ccc(N2CCN(C(=O)CN3C(=O)CSc4c3c(C)nn4-c3ccccc3)CC2)cc1	i	i	nt	nt	?	nt
O=C(NC1=NCCS1)Nc1ccccc1	i	i	65	36	i	?
CSc1ncccc1C(=O)OCC(=O)c1cc(C)n(CC2CCCO2)c1C (stereo not drawn)	i	i	56.0	38.8	?	i
Cc1ccc(CNC(=O)CC2Oc3ccccc3NC2=O)cc1 (stereo not drawn)	i	i	nt	nt	nt	i
COc1ccc(CCNC(=O)C2CCCN(S(=O)(=O)c3ccc(F)cc3)C2)cc1 (stereo not drawn)	i	i	i	i	i	i
CCCC(=O)Nc1ccc(Sc2ccc([N+](=O)[O-])cc2)cc1	i	nt	i	i	10µM	20µM
Cc1ccc(CNC(=O)CCCCCn2c(=O)c3sccc3n(CC(=O)N3CCCCC3C)c2=O)cc1 (stereo not drawn)	i	i	nt	nt	i	i
N#Cc1ccccc1OCc1nnc(-c2ccccc2Br)o1	i	i	102.9	47.7	?	?
Cc1cccc(-c2nc(CCNC(=O)c3ccccc3Br)cs2)c1	i	i	nt	nt	i	nt
SMILES	VACV Venus inh	VACV mCherry inh	Shiga toxin inh	Cycloheximide cs	Lassa entry inh	MARV entry inh
CCCCC(=O)Nc1ccc(C2C(=O)c3ccccc3C2=O)cc1	i	i	nt	nt	?	i
Cc1cccc(-c2noc(CNS(=O)(=O)c3ccccc3)n2)c1	i	i	i	18	i	i
COc1cc(NC(=O)COC(=O)C=C(C)C)c(C)cc1[N+](=O)[O-]	i	i	i	i	i	i
CCN(CC(=O)Nc1ccc2c(c1)OCCO2)CC(=O)Nc1ccc(C)c([N+](=O)[O-])c1	i	i	nt	nt	i	?
CC1(C(=O)OCc2cc(=O)n3cc(Br)ccc3n2)CC1(Cl)Cl (stereo not drawn)	i	i	78	36	i	?
COc1ccc(N2COC3c4cccc5cccc(c45)C32)cc1 (stereo not drawn)	nt	nt	45.0	24.3	i	i
O=C(CSCCO)Nc1ccc(C2CCCCC2)cc1	nt	nt	97	48	i	i
O=C(COC(=O)CNC(=O)c1ccc(Cl)cc1Cl)NCc1ccco1	i	i	nt	nt	?	2.8µM
CCOC(=O)Cc1ccc(NC(=O)N(C(C)C)C2CCN(C(C)=O)CC2)cc1	i	i	nt	nt	i	i
CCOC(=O)C1CCN(c2cc3c(cc2NC(=O)c2ccccc2Cl)n(C)c(=O)n3C)CC1	i[7.34 µM]	i[7.34 µM]	i	i	2.5µM	?
CCOc1ccc(-c2c(=O)n(OCc3ccccn3)c3ccccc3[n+]2[O-])cc1	nt	nt	50	i	i	i
COc1ccc(C(C(C(=O)c2ccco2)N2CCOCC2)N2CCOCC2)cc1 (stereo not drawn)	i	nt	23.2	22.8	i	i
Cc1cccc(N=C2NN=C(c3ccc4c(c3)OCCO4)CS2)c1	nt	nt	92.6	26.9	?	?
O=C1Nc2ccccc2/C1=C\C(=O)c1ccccc1	nt	nt	i	i	nt	nt
CN(C)/C=C/C(=O)c1cc(F)cc(C(F)(F)F)c1	i	i	i	i	i	?
Cc1ccc(NC(=O)c2sccc2-n2cccc2)c(Cl)c1	i	i	i	31.5	nt	nt
Cc1cccc(N2CCn3c2nc2c3c(=O)n(C/C=C/c3ccccc3)c(=O)n2C)c1	i	i	nt	nt	i	nt
CC(=O)c1c(C)[nH]c(C2=NNC(=NC(C)(C)C)SC2)c1C	i	i	82.2	29.4	i	i
COc1ccc(CCNC(=O)CSc2nnc(CNC(=O)c3c(F)cccc3Cl)o2)cc1OC	i	i	i	i	i	?
O=C(Cc1cccc(F)c1)Nc1ccc2c(c1)CCC2	i	i	76	18	i	i
CN(C(=O)c1ccc(NC(=O)c2ccco2)cc1)c1ccccc1	nt	nt	77	35	nt	nt
COc1ccc(NC(=O)c2c(NC(=O)CCC(=O)O)sc(-c3ccccc3)c2C)cc1	i	i	i	i	nt	nt
C=C1C(=O)O[C@H]2C1CC[C@@](C)(O)C13C=CC(C)(C21)C1(C3)C(=O)O[C@@H]2C3C(C)=CCC3[C@](C)(O)C[C@H](OC(C)=O)C21 (stereo partly drawn)	i	i	33.9	12.2	?	i
COC(=O)C1=CN(c2cccc(C)c2)C=C(C(=O)OC)C1c1cc(OC)c(O)c([N+](=O)[O-])c1	nt	nt	i	i	4.1µM	?
O=C(CNC(=O)c1ccc(Cl)cc1)OCc1nc2ccccc2s1	i	i	i	i	i	i
SMILES	VACV Venus inh	VACV mCherry inh	Shiga toxin inh	Cycloheximide cs	Lassa entry inh	MARV entry inh
CC(C)C(NC(=O)CSc1ccc(Cl)cc1)C(C)C	i	i	i	i	i	i
COc1cccc(CN2C(=O)NC(C)(C3CCN(Cc4cnn(C)c4C)CC3)C2=O)c1OC (stereo not drawn)	i	i	nt	nt	nt	nt
NC(=O)c1cnn(-c2cccc(Cl)c2)c1N	nt	nt	i	i	nt	nt
CNc1nc(NCc2ccccc2)c2ccccc2n1	i	i	i	i	?	4µM
COc1ccc(OC)c(-c2cc(-c3cccnc3)nc(N)c2C#N)c1	i[7.34 µM]	i[7.34 µM]	i	i	?	1.4µM
CCOC(=O)C(=CNc1nc2ccc(C(=O)OCC)cc2s1)C(=O)OCC	nt	nt	i	i	nt	nt
CCOC(=O)Nc1ccc2c(c1)N(C(=O)CCN(CC)CC)c1ccccc1S2=O (stereo not drawn)	?	10µM	i	i	18µM	?
CCOC(=O)c1c(C)[nH]c(C2=NNC(=Nc3ccccc3)SC2)c1C	nt	nt	29.6	20.5	nt	i
Cc1ccc(N(Cc2cccs2)C(=O)c2ccccc2[N+](=O)[O-])cc1	i	i	nt	nt	i	i
COc1ccc(-c2csc(NNC3=NCCCCC3)n2)cc1	i	i	26	29	i	?
CC(=O)Nc1ccc(S(=O)(=O)Nc2ccc3c(c2)CCC3)cc1	i	i	i	i	i	?
O=C(/C=C/c1ccco1)NCc1ccc2c(c1)OCO2	i	i	i	i	i	i
